Laboratory results reported in PubChem BioAssay (NCI).
The panel holds about 83,000 compounds, 20% with a hit somewhere; the sample as a whole holds those more often.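 Method: cells in 96-well plates; compound added at one concentration; 48 h incubation; percent growth measured; values under 10 scored active.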 Active and inactive are the calls of the source.

Experiments:
Assay in all cases: NCI-60 one-dose screen, 48 h (100 = growth as untreated, 0 = no growth, -100 = all killed)
Details in all cases: 10 µM unless noted
[1] = tested on: DU-145 prostate
[2] = tested on: MALME-3M melanoma
[3] = tested on: MDA-MB-231 breast
[4] = tested on: RXF 393 renal
[5] = tested on: SF-268 CNS
[6] = tested on: SF-539 CNS
[7] = tested on: UACC-257 melanoma
[8] = tested on: M14 melanoma
[9] = tested on: HCT-15 colon
[10] = tested on: HT29 colon
[11] = tested on: SNB-75 CNS
[12] = tested on: SNB-19 CNS
[13] = tested on: U251 CNS
[14] = tested on: PC-3 prostate
[15] = tested on: SK-MEL-5 melanoma
[16] = tested on: UACC-62 melanoma
[17] = tested on: LOX IMVI melanoma
[18] = tested on: SK-MEL-28 melanoma
[19] = tested on: K-562 leukemia
[20] = tested on: SF-295 CNS

Measured: growth

NCCCOc1cc2ccccc2cc1C(=O)NCCCOc1cc2ccccc2cc1C(=O)Nc1ccc(Cl)cc1O
active: [1] -21.3% | [2] -82.5% | [3] -87.9% | [4] -96.5% | [5] -27.8% | [6] -93.7% | [7] -69.2% | [8] -74.6% | [9] -55.3% | [10] -90.7% | [11] -68.2% | [12] -65.9% | [13] -86.1% | [14] -86.1% | [15] -70% | [16] -88.6% | [17] -89.6% | [18] -89.2%

COc1ccc(/C(=C\c2ccc3c(c2)OCO3)C(=O)Nc2nc3ccccc3s2)cc1
inactive: [1] 102% | [2] 95.3% | [3] 102% | [4] 118% | [5] 96% | [6] 104% | [7] 99.7% | [8] 107% | [9] 93.2% | [10] 94.6% | [11] 103% | [12] 109% | [13] 101% | [14] 106% | [15] 98.9% | [16] 102% | [17] 100% | [18] 104%

COc1cc2c(cc1OCCCOc1cc3c(cc1OC)C(=O)N1CCC[C@H]1C=N3)C=CC(C)(C)O2
inactive: [19] 71.2% | [2] 152% | [3] 88.6% | [4] 94.8% | [5] 91.2% | [20] 123% | [6] 126% | [7] 83.9% | [8] 111% | [9] 89.9% | [10] 99.7% | [11] 93.8% | [12] 85.9% | [13] 66.6% | [14] 78.9% | [15] 66.4% | [16] 81% | [17] 69.6% | [18] 33.2%

COc1ccc(/C(=C\c2ccc3c(c2)OCO3)C(=O)Nc2nc3ccc(F)cc3s2)cc1OC
inactive: [1] 98.2% | [19] 101% | [3] 109% | [4] 111% | [5] 98.5% | [6] 96.3% | [7] 112% | [8] 94.3% | [9] 108% | [10] 95.3% | [11] 90.9% | [12] 109% | [13] 96.2% | [14] 88.2% | [15] 104% | [16] 108% | [17] 101% | [18] 102%

CCCCC(CCc1ccccn1)C(=O)c1ccccc1 (configuration not stated)
inactive: [19] 116% | [2] 119% | [3] 104% | [4] 109% | [5] 122% | [20] 104% | [6] 107% | [7] 123% | [8] 108% | [9] 107% | [10] 109% | [11] 89.8% | [12] 110% | [13] 114% | [14] 98.2% | [15] 103% | [16] 107% | [17] 96.5% | [18] 108%

Fc1ccc2nc(-c3ccc(-c4noc(-c5ccc(Cl)cc5)n4)cc3)[nH]c2c1
inactive: [1] 98.5% | [19] 92.5% | [3] 106% | [4] 110% | [5] 105% | [6] 100% | [7] 101% | [8] 107% | [9] 109% | [10] 103% | [11] 110% | [12] 110% | [14] 102% | [15] 104% | [16] 113% | [17] 104% | [18] 128%

C=CCOc1c(Br)cc(Br)cc1Br
inactive: [1] 81.8% | [19] 52.2% | [3] 44.6% | [4] 76.9% | [5] 68.7% | [6] 45.4% | [7] 79% | [8] 73.5% | [9] 62.9% | [10] 104% | [11] 60.7% | [12] 50.5% | [13] 46.8% | [14] 65.8% | [15] 59% | [17] 64.4% | [18] 77.8%

CN(C)c1ccc(C(c2ccccc2)c2ccc(N(C)C)cc2)cc1
inactive: [1] 101% | [19] 73.4% | [3] 98.5% | [4] 107% | [5] 89.9% | [6] 112% | [7] 98.1% | [8] 93% | [9] 99.7% | [10] 90.4% | [11] 108% | [12] 96.9% | [13] 77.7% | [14] 90.7% | [17] 90% | [18] 107%

O=C(NCCNC(=O)c1cc(S(=O)(=O)NCCc2ccccc2)c(O)c(O)c1O)c1cc(S(=O)(=O)NCCc2ccccc2)c(O)c(O)c1O
active: [16] -15%
inactive: [1] 77.1% | [2] 94.3% | [3] 59.9% | [4] 78.1% | [5] 45.9% | [6] 20.3% | [7] 86.1% | [8] 44.4% | [9] 40.5% | [10] 108% | [11] 63% | [12] 35.7% | [13] 31.3% | [14] 40.2% | [15] 15.6% | [17] 15% | [18] 54.2%

SCc1ccc(CS)cc1
inactive: [1] 116% | [2] 106% | [3] 123% | [4] 112% | [20] 109% | [6] 104% | [7] 114% | [8] 106% | [9] 105% | [10] 120% | [11] 109% | [12] 115% | [13] 101% | [14] 98.1% | [15] 95.7% | [16] 105% | [17] 96.2% | [18] 112%

COc1ccc2nc(NC(=O)/C(=C/c3cc(OC)c(OC)c(OC)c3)c3ccc(OC)c(OC)c3)sc2c1
inactive: [1] 106% | [2] 98% | [3] 68.8% | [4] 107% | [5] 99.9% | [6] 102% | [7] 97.2% | [8] 104% | [9] 100% | [10] 88.4% | [11] 94.3% | [12] 102% | [13] 94.6% | [14] 86.8% | [15] 93% | [16] 90.5% | [17] 90.4% | [18] 105%

O=C(Cc1ccc(Nc2ccnc(C(F)(F)F)c2)cc1)N/N=C/c1ccccc1O
active: [8] 8.64% | [17] 9.12%
inactive: [1] 39.3% | [2] 38.8% | [3] 27.9% | [4] 49% | [5] 28.6% | [20] 30% | [6] 24.1% | [7] 34.7% | [9] 14.6% | [10] 75.4% | [11] 30.8% | [12] 31.1% | [13] 23.8% | [14] 71.1% | [15] 10.8% | [16] 10.8% | [18] 106%

COc1ccc(Br)c2ccccc12
inactive: [19] 94.3% | [2] 121% | [3] 123% | [4] 109% | [5] 108% | [20] 110% | [6] 109% | [7] 100% | [8] 101% | [9] 110% | [10] 110% | [11] 93.7% | [12] 116% | [13] 114% | [14] 102% | [15] 107% | [16] 107% | [17] 101% | [18] 122%

NC(=Nc1ccccc1)SCCCSC(N)=Nc1ccccc1
inactive: [1] 95.7% | [19] 75% | [3] 79.5% | [4] 99.5% | [5] 95.6% | [6] 93.6% | [7] 108% | [8] 95.6% | [9] 82.4% | [10] 93.9% | [11] 78.4% | [12] 95.8% | [13] 95.6% | [14] 74.7% | [15] 85.5% | [16] 73.4% | [17] 86.7% | [18] 106%

Clc1ccccc1Nc1nnc(-c2ccncc2)s1
inactive: [19] 101% | [2] 109% | [3] 108% | [4] 107% | [5] 105% | [20] 88.7% | [6] 108% | [7] 108% | [8] 104% | [9] 112% | [10] 105% | [11] 106% | [12] 99.8% | [13] 103% | [14] 97.2% | [15] 97.7% | [16] 95.3% | [17] 110% | [18] 100%

COCCCNCC(=O)Nc1c(C)cccc1C
inactive: [1] 113% | [19] 120% | [3] 96.6% | [4] 113% | [5] 109% | [6] 95.3% | [7] 106% | [8] 114% | [9] 108% | [10] 112% | [11] 115% | [12] 110% | [13] 104% | [14] 102% | [15] 106% | [16] 110% | [17] 101% | [18] 122%

COc1cc(-c2n/c(=C\c3c(O)[nH]c4cc(Cl)ccc34)cc3c2=Nc2ccccc2-3)cc(OC)c1OC
inactive: [1] 30.6% | [19] 49.1% | [3] 53.1% | [4] 28.7% | [5] 22.5% | [6] 62.7% | [7] 40.9% | [8] 37.7% | [9] 93.7% | [10] 24.3% | [11] 36.1% | [12] 63.9% | [13] 23.8% | [14] 52.2% | [15] 27.2% | [16] 56.8% | [17] 34.3% | [18] 43%
